High-throughput results deposited in PubChem by University of Kansas High Throughput Screening Laboratory.
Hits are enriched below; roughly 3.6% of the tested compounds scored in any of these assays.
mHTT CaM bind = mHTT-calmodulin interaction abrogation; 190,000 tested, 3.6% active; AlphaScreen His-mHTT/GST-CaM binding, luminescence; P42858; inhibition, % at 15 µM; AID 1671202;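 note: 0% = both proteins with DMSO and 100% = one protein alone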
Pf apPOL block = Pf-apPOL DNA polymerase inhibition | Recombinant Pf-apPOL, molecular beacon fluorescence, 1.5 h | inhibition, % at 10 µM | 210,000 tested, 0.25% active
The depositor's hits bear a star. Cut-off read from the data, not from the text of the source: active = inhibition above about 50%; inactive = the rest.

Results for CCN(CCCNC(=O)c1c(C)cc(=O)oc1C)c1cccc(C)c1 ?
mHTT CaM bind: 64*; Pf apPOL block: -9

How did Cc1ccc(C2(O)NC(S)=C(C#N)C(c3ccc(F)cc3)C2[n+]2ccccc2)cc1 (stereo not given) do in these assays?
mHTT CaM bind: 82*; Pf apPOL block: 0

Results for CC(=O)N1CCN(c2nc3c(s2)CC(C(=O)Nc2cccc(C(C)(C)C)c2)CC3)CC1 (stereo not given) ?
mHTT CaM bind: 54*; Pf apPOL block: 2

What do the screens show for `CCOc1ccc2c(c1)OC(=Cc1ccc3c(c1)OCO3)C2=O`?
mHTT CaM bind: -6; Pf apPOL block: 3

Results for CCOc1ccc(Nc2nc(-c3ccccc3)cs2)cc1 ?
mHTT CaM bind: 9; Pf apPOL block: -2

What do the screens show for `COCCN1C(=O)c2ccccc2C(C(=O)O)C1c1cn(C)c2ccccc12` (stereo not given)?
mHTT CaM bind: 1; Pf apPOL block: 4

How did Cc1ccc2[nH]cc(CCN3CC(C(=O)Nc4cccc(Cl)c4C)CC3=O)c2c1 (stereo not given) do in these assays?
mHTT CaM bind: 56*; Pf apPOL block: -2

How did CCCc1cc(C2CCCN2Cc2ccc(OC)c(OC)c2)no1 (stereo not given) do in these assays?
mHTT CaM bind: 3; Pf apPOL block: -1

Results for COC(=O)Nc1nc(CC(=O)NCc2ccccc2Cl)cs1 ?
mHTT CaM bind: -1; Pf apPOL block: -6

Results for CCOc1ccc(N2C(=O)C(N3C(=O)c4ccccc4C3=O)C2c2ccc(F)cc2)cc1 (stereo not given) ?
mHTT CaM bind: 12; Pf apPOL block: 0

What do the screens show for `O=[N+]([O-])c1cc(Oc2ccc3c(c2)CCC3)cc(-n2cnnn2)c1`?
mHTT CaM bind: 51*

How did O=C(Cc1ccccc1)Nc1nc(CC(=O)Nc2cccc3ncccc23)cs1 do in these assays?
mHTT CaM bind: 29; Pf apPOL block: -16

Results for CCCCSc1nnc2c(n1)[nH]c1c(C)cc(C)cc12 ?
mHTT CaM bind: 26; Pf apPOL block: 3

What do the screens show for `CCC(=O)NCCc1csc(C2CCCN(C(=O)c3cc4ccccc4[nH]3)C2)n1` (stereo not given)?
mHTT CaM bind: 9; Pf apPOL block: 0

What do the screens show for `CC1CC[N+](C)(CC(O)COc2ccc(C34CC5CC(CC(C5)C3)C4)cc2)CC1` (stereo not given)?
mHTT CaM bind: -9; Pf apPOL block: -1

How did CCN1C(=O)C2(SCCN2C(=O)C2CCCC2)c2cc(F)ccc21 (stereo not given) do in these assays?
mHTT CaM bind: 55*; Pf apPOL block: 1

Results for O=C(Nc1nnc(C2CC(=O)N(c3ccccc3)C2)o1)c1ccc(Br)cc1 (stereo not given) ?
mHTT CaM bind: 15; Pf apPOL block: -1

What do the screens show for `CCN1C(=O)C(C)(C(=O)Nc2cccc(OC)c2)Oc2cccnc21` (stereo not given)?
mHTT CaM bind: -9; Pf apPOL block: -1

How did COc1cc([N+](=O)[O-])cc2c1NC(C(C)C)C1CC=CC21 (stereo not given) do in these assays?
mHTT CaM bind: 16; Pf apPOL block: -4

What do the screens show for `O=C(Cc1ccc(Cl)cc1)NCC1CCN(c2cc(-c3cccnc3)[nH]n2)CC1`?
mHTT CaM bind: 31; Pf apPOL block: 4

What do the screens show for `COc1ccc(NC2=CC(=NS(=O)(=O)c3ccc(C)cc3)c3ccccc3C2=O)cc1`?
mHTT CaM bind: 46; Pf apPOL block: -5

Results for COc1ccccc1NC(=O)CN(c1ccc(C)cc1C)S(C)(=O)=O ?
mHTT CaM bind: 0; Pf apPOL block: -3

What do the screens show for `Cc1cc(NCC(O)c2ccc([N+](=O)[O-])cc2)nc(-n2nc(C)cc2C)n1` (stereo not given)?
mHTT CaM bind: 97*; Pf apPOL block: -2

How did Cc1ccc(NC(=O)N2CCC3(CC2)Nc2cc(F)ccc2-n2cccc23)cc1F do in these assays?
mHTT CaM bind: 86*; Pf apPOL block: -4

Results for CC(C)(C)c1csc(CN2CCN(CC(=O)NC3CCCCC3)CC2)n1 ?
mHTT CaM bind: 100*; Pf apPOL block: -1

Results for CC(C)CCc1nnc(N)s1 ?
mHTT CaM bind: -1

How did COc1ccc(C2=NC3(CCCCCC3)N(CC(=O)Nc3ccc(Cl)cc3)C2=O)cc1 do in these assays?
mHTT CaM bind: 90*; Pf apPOL block: -3

Results for N#CCCn1c2c(c3ccccc31)CCCC2 ?
mHTT CaM bind: 22; Pf apPOL block: -8

What do the screens show for `CCC1(C)Oc2ccccc2C2CC(c3ccccc3)=NN21` (stereo not given)?
mHTT CaM bind: 44; Pf apPOL block: 0

What do the screens show for `O=C(CN1C(=O)C(=O)c2ccccc21)c1ccc(Cl)cc1`?
mHTT CaM bind: 0; Pf apPOL block: -10

How did COc1ccccc1N1CCN(CC(O)COc2cccc3ccccc23)CC1 (stereo not given) do in these assays?
mHTT CaM bind: 23; Pf apPOL block: -7

What do the screens show for `CN1C2=NCCN2C(=O)c2cc(Cl)ccc21`?
Pf apPOL block: -5

How did COc1ccc(C2C(C#N)=C(N)Oc3n[nH]c(C(C)C)c32)c(OC)c1OC (stereo not given) do in these assays?
mHTT CaM bind: 0; Pf apPOL block: 0

What do the screens show for `Cc1cccc(NC(NC(=O)c2ccc([N+](=O)[O-])cc2)C(Cl)(Cl)Cl)c1` (stereo not given)?
mHTT CaM bind: 76*; Pf apPOL block: -1

What do the screens show for `CCn1c(N2CCC(C(=O)N3CCN(c4ccc(F)cc4)CC3)CC2)cc(=O)n(C)c1=O`?
mHTT CaM bind: 70*; Pf apPOL block: 4

Results for COc1ccc(OC)c(C=C2Oc3c(ccc4c3CN(Cc3ccncc3)CO4)C2=O)c1 ?
mHTT CaM bind: 16; Pf apPOL block: -5

How did COc1ccc(-c2[nH]n(-c3nc4ccccc4s3)c(=O)c2C=NCCN2CCOCC2)cc1 do in these assays?
mHTT CaM bind: 68*; Pf apPOL block: 2

What do the screens show for `CCc1ccc(CNC(=O)C2CCN(c3cc(=O)n(C)c(=O)n3CC)CC2)cc1`?
mHTT CaM bind: 41; Pf apPOL block: -4

What do the screens show for `COc1cccc(C2=CC(c3cc(OC)c(OC)c(OC)c3)n3ncnc3N2)c1` (stereo not given)?
mHTT CaM bind: 28; Pf apPOL block: 14

What do the screens show for `CCOC(=O)c1ccc(-n2sccc2=O)cc1`?
Pf apPOL block: 96*

What do the screens show for `CN1C(=O)C(CC(=O)NCc2ccccc2)Sc2ncccc21` (stereo not given)?
mHTT CaM bind: -9; Pf apPOL block: 0

How did Cc1ccc(S(=O)(=O)N2CCCC(C)(C(=O)NCc3ccccc3)C2)cc1C (stereo not given) do in these assays?
mHTT CaM bind: 0; Pf apPOL block: -5

What do the screens show for `CCCC(=O)N1CCc2c(c(C(=O)NCc3ccccc3)nn2C)C1`?
mHTT CaM bind: 0; Pf apPOL block: -9

How did CCc1cc(=O)[nH]c(N2CCN(c3cccc(OC)c3)CC2)n1 do in these assays?
mHTT CaM bind: 38; Pf apPOL block: -8

Results for O=c1oc2ccccc2c(N2CCC(c3ccccc3)C2)c1[N+](=O)[O-] (stereo not given) ?
mHTT CaM bind: 5; Pf apPOL block: -1

Results for CCc1ccc(CNC(=O)C2CCN(c3cncnc3N3CCN(C)CC3)CC2)cc1 ?
mHTT CaM bind: 21; Pf apPOL block: -1

What do the screens show for `COc1ccc(NC(=O)C2CC(c3ccc(OC)c(OC)c3)=NO2)cc1OC` (stereo not given)?
mHTT CaM bind: 30; Pf apPOL block: -4

How did CCOC(=O)/C=C1\CN(Cc2ccccc2)S(=O)(=O)c2ccc(C(F)(F)F)cc21 do in these assays?
mHTT CaM bind: 20; Pf apPOL block: 34

How did O=C1CC(c2ccco2)Sc2nc(-c3ccc(F)cc3)nn21 (stereo not given) do in these assays?
mHTT CaM bind: 100*; Pf apPOL block: -8

How did Cc1cc2c(cc1C)NC(c1ccc(F)cc1)C1=C(CC(C)(C)CC1=O)N2 (stereo not given) do in these assays?
mHTT CaM bind: 20; Pf apPOL block: -16
